Laboratory results taken from article PMC7862700, “An all-to-all approach to the identification of sequence-specific readers for epigenetic DNA modifications on cytosine”.

Assays:
Assay in all cases: DAPPL (digital affinity profiling via proximity ligation, sequencing); 10 mM Tris-HCl pH 7.5, 50 mM NaCl, 1 mM DTT, 4% glycerol, room temperature, 30 min; GST-TFs on glutathione beads, 16-mer random dsDNA library, 0.1% formaldehyde crosslink after washing; high values mean tight binding
[1] = target: T1, FEV (Homo sapiens, UniProt Q99581 1-238); settings: protein: recombinant; tags: N-terminal GST; dsDNA, one strand shown
T1 sequence: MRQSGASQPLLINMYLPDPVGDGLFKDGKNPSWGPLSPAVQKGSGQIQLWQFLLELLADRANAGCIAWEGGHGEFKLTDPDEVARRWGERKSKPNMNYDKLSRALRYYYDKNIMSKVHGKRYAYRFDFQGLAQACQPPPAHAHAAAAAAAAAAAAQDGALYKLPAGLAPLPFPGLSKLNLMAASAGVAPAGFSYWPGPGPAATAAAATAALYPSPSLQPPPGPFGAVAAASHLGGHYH
Outline: (§1)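 After expression in yeast as GST fusions, human transcription factors were bound to glutathione beads, DNA-barcoded and mixed with a tag-only sample. The pools were incubated with 200 nmole of a 16-mer random double-stranded DNA library in Tris/NaCl/DTT/glycerol buffer (30 min, room temperature), washed and crosslinked with 0.1% formaldehyde. Proximity ligation with BsaI/T4 ligase ran for 1 h at 37 °C, before PCR amplification and sequencing on an Illumina NextSeq500. Binding signal is a hexamer's read frequency for a factor divided by its frequency for the tag-only sample.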

[2] = target: ETV5 (Homo sapiens, UniProt P41161 1-510); settings: protein: recombinant; tags: N-terminal GST; dsDNA, one strand shown
ETV5, sequence (P41161 whole entry): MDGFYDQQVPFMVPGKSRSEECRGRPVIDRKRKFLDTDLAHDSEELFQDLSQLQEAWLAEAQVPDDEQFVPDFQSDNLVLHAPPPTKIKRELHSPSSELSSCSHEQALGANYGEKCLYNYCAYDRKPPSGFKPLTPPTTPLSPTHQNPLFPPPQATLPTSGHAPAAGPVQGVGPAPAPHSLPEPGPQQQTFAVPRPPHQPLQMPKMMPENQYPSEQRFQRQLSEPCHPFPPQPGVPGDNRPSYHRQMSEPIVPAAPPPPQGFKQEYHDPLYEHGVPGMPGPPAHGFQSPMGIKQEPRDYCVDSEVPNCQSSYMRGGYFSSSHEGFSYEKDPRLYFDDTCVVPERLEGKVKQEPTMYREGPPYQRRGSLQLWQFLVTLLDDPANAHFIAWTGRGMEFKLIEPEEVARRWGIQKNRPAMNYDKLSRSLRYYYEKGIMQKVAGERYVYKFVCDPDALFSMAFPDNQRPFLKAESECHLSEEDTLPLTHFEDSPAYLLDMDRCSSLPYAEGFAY
Outline: as §1

[3] = target: HSF1 (Homo sapiens, UniProt Q00613 1-529); settings: protein: recombinant; tags: N-terminal GST; chain copies: 3; dsDNA, one strand shown
HSF1, sequence (Q00613 whole entry): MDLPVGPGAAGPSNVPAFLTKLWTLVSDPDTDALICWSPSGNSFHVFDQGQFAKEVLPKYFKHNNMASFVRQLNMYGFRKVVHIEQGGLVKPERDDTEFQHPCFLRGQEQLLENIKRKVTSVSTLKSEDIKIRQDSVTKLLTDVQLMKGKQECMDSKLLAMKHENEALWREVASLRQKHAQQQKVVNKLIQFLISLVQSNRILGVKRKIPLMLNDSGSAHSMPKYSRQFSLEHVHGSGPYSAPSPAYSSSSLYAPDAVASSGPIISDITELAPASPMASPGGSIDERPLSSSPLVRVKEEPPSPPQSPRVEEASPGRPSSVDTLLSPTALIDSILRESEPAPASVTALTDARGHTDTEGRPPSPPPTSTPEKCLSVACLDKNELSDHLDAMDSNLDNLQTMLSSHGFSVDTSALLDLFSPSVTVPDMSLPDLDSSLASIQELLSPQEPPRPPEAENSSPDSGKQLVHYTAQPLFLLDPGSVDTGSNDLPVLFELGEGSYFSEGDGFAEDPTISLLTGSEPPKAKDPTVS
Outline: as §1

[4] = target: T2, SPIC (Homo sapiens, UniProt Q8N5J4 1-248); settings: protein: recombinant; tags: N-terminal GST; dsDNA, one strand shown
T2 sequence: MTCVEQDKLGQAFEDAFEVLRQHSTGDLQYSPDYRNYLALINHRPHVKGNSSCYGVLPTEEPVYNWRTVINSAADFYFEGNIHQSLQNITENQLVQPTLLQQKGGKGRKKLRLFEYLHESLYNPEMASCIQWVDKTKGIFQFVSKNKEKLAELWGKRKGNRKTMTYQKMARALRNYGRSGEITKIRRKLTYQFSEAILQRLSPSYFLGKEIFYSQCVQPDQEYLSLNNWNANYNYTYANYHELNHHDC
Outline: as §1

[5] = target: ELF4 (Homo sapiens, UniProt Q99607 1-663); settings: protein: recombinant; tags: N-terminal GST; dsDNA, one strand shown
ELF4, sequence (Q99607 whole entry): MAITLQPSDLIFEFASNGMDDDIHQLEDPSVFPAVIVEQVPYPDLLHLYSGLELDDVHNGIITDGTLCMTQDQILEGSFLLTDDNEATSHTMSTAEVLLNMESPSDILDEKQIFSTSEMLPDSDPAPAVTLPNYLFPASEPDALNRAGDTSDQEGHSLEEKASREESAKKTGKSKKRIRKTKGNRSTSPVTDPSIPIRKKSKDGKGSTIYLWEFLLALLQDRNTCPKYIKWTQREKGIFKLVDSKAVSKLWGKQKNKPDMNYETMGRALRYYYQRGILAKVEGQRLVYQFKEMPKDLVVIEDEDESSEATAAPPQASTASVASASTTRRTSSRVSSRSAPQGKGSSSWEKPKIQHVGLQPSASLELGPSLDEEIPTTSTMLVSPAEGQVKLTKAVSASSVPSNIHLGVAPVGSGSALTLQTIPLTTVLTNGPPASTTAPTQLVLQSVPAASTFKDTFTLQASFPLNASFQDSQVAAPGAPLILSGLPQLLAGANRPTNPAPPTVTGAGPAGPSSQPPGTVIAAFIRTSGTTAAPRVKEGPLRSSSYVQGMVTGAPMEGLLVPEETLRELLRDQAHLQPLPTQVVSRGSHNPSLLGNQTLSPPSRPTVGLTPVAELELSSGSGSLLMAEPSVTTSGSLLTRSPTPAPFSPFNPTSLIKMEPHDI
Outline: as §1

[6] = target: T3, ELK4 (Homo sapiens, UniProt P28324-2 1-405); settings: protein: recombinant; tags: N-terminal GST; dsDNA, one strand shown
T3 sequence: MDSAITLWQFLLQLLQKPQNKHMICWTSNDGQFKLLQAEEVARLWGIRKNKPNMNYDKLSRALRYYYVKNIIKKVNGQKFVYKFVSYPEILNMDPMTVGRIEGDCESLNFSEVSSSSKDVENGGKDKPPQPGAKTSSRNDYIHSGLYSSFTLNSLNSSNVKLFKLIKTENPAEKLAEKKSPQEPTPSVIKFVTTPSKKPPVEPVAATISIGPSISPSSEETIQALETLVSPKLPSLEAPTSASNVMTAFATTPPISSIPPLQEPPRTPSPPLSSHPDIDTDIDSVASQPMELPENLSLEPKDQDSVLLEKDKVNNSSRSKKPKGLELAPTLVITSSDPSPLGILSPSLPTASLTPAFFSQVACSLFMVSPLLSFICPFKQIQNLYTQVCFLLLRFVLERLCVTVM
Outline: as §1

[7] = target: T4, ETV2 (Homo sapiens, UniProt O00321 1-342); settings: protein: recombinant; tags: N-terminal GST; dsDNA, one strand shown
T4 sequence: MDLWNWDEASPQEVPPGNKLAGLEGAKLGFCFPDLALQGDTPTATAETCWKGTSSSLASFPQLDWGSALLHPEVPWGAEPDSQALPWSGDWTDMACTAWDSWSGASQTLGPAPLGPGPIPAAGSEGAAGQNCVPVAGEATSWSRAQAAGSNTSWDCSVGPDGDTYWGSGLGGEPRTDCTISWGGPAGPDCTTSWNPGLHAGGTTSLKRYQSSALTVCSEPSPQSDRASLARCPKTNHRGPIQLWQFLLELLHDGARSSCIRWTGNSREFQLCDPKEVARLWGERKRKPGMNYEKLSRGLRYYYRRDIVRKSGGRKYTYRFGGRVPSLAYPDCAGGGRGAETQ
Outline: as §1

[8] = target: T5, ELF3 (Homo sapiens, UniProt P78545 1-371); settings: protein: recombinant; tags: N-terminal GST; dsDNA, one strand shown
T5 sequence: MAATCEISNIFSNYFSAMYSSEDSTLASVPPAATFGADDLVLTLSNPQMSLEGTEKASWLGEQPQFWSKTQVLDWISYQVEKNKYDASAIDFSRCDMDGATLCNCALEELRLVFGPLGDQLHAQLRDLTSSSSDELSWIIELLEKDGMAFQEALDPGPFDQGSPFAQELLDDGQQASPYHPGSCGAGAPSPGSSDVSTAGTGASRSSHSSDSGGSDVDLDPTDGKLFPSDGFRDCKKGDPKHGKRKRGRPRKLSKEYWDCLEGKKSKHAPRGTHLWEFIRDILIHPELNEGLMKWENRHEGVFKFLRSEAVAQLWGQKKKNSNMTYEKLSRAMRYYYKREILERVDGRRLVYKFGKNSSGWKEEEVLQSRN
Outline: as §1

[9] = target: CRX (Homo sapiens, UniProt O43186 1-299); settings: protein: recombinant; tags: N-terminal GST; dsDNA, one strand shown
CRX, sequence (O43186 whole entry): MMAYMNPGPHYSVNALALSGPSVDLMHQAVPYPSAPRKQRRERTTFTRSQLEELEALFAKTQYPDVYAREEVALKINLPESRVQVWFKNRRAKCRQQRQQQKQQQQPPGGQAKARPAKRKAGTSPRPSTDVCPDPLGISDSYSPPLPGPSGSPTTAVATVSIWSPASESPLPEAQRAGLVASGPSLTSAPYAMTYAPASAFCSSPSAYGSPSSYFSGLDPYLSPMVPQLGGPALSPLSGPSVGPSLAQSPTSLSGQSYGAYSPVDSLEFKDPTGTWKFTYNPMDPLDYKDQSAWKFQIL
Outline: as §1

[10] = target: ETV1 (Homo sapiens, UniProt P50549 1-477); settings: protein: recombinant; tags: N-terminal GST; dsDNA, one strand shown
ETV1, sequence (P50549 whole entry): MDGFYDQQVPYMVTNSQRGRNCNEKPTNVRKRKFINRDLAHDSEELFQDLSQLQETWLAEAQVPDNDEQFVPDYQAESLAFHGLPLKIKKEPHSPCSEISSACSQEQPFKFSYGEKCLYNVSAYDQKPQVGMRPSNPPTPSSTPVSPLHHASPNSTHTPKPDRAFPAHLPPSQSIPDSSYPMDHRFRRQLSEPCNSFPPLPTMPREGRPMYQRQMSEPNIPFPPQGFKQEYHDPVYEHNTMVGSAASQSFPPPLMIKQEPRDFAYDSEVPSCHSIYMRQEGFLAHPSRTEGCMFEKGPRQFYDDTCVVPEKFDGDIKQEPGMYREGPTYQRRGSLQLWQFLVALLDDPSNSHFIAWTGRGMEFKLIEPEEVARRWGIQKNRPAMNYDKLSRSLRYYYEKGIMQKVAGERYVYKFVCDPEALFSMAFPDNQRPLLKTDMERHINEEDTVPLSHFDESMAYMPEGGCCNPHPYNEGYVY
Outline: as §1

[11] = target: T6, ERF (Homo sapiens, UniProt P50548 1-548); settings: protein: recombinant; tags: N-terminal GST; dsDNA, one strand shown
T6 sequence: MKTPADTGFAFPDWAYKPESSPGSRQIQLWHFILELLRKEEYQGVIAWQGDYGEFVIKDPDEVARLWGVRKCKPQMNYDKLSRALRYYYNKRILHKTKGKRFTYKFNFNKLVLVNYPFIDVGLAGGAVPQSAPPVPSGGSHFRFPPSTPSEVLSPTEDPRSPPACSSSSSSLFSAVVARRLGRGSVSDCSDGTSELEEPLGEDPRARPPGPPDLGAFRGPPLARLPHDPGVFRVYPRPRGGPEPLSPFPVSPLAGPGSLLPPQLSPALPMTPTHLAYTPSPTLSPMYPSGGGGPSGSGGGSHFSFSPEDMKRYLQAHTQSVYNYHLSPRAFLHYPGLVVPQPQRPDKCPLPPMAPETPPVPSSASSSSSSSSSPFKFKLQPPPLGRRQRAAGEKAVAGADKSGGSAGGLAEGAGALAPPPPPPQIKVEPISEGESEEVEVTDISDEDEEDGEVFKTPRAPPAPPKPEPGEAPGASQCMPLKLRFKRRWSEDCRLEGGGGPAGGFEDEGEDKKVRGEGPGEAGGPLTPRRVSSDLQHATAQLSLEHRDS
Outline: as §1

[12] = target: T7, ETV3L (Homo sapiens, UniProt Q6ZN32 1-361); settings: protein: recombinant; tags: N-terminal GST; dsDNA, one strand shown
T7 sequence: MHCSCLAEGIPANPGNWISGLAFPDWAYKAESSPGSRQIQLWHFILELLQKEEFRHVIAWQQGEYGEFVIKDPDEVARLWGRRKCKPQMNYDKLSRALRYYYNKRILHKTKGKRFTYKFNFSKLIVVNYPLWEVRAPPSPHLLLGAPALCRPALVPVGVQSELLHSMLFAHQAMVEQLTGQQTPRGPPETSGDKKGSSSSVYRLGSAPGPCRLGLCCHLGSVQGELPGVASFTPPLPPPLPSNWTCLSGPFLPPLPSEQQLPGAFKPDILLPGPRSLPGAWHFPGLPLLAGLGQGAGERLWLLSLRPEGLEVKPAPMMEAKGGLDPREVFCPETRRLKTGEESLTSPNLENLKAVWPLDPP
Outline: as §1

[13] = target: T8, ETS2 (Homo sapiens, UniProt P15036 1-469); settings: protein: recombinant; tags: N-terminal GST; dsDNA, one strand shown
T8 sequence: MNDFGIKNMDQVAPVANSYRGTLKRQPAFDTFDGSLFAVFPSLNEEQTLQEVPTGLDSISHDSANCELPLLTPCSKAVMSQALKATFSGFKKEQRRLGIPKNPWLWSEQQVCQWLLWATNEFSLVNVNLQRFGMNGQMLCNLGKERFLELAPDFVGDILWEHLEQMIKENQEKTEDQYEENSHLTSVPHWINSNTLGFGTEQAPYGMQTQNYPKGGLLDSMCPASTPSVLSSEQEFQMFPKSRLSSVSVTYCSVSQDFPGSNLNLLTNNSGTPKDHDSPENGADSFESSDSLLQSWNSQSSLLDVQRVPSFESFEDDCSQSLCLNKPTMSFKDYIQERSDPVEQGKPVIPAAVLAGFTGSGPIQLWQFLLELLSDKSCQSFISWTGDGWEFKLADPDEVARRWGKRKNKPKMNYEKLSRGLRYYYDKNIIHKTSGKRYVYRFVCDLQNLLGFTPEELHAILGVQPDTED
Outline: as §1

[14] = target: T9, SPDEF (Homo sapiens, UniProt O95238 1-335); settings: protein: recombinant; tags: N-terminal GST; dsDNA, one strand shown
T9 sequence: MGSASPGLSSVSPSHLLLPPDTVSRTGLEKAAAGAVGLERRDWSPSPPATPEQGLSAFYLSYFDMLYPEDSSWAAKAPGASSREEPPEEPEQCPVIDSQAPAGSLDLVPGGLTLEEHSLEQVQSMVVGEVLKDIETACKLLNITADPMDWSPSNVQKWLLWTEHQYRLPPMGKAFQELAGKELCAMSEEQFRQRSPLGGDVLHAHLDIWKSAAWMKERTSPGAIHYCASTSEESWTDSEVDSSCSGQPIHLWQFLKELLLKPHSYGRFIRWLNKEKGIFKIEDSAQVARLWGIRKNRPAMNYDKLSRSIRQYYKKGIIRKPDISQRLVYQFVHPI
Outline: as §1

[15] = target: T10, ETV7 (Homo sapiens, UniProt Q9Y603 1-341); settings: protein: recombinant; tags: N-terminal GST; dsDNA, one strand shown
T10 sequence: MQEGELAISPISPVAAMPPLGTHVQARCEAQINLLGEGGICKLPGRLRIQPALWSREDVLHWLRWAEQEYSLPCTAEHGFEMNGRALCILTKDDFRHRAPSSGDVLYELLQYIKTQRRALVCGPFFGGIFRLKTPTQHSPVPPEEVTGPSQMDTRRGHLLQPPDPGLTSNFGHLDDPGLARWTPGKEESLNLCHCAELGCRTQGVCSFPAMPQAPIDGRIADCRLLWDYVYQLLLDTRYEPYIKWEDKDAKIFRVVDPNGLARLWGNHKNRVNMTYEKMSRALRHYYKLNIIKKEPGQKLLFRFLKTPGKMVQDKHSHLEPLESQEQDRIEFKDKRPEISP
Outline: as §1

[16] = target: T11, ELF5 (Homo sapiens, UniProt Q9UKW6-2 1-255); settings: protein: recombinant; tags: N-terminal GST; dsDNA, one strand shown
T11 sequence: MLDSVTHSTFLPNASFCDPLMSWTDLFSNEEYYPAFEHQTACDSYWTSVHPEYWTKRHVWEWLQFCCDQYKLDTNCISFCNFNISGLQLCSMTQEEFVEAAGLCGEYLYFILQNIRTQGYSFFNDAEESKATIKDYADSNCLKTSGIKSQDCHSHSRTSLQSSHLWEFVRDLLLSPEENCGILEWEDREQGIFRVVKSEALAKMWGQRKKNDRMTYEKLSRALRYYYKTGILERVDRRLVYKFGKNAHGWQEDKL
Outline: as §1

[17] = target: T12, ETV3 (Homo sapiens, UniProt P41162-2 1-143); settings: protein: recombinant; tags: N-terminal GST; dsDNA, one strand shown
T12 sequence: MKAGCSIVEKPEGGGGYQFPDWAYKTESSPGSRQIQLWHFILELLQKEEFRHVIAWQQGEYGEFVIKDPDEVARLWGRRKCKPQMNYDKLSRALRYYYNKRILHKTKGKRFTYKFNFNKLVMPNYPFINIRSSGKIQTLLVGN
Outline: as §1

[18] = target: ETV6 (Homo sapiens, UniProt P41212 1-452); settings: protein: recombinant; tags: N-terminal GST; dsDNA, one strand shown
ETV6, sequence (P41212 whole entry): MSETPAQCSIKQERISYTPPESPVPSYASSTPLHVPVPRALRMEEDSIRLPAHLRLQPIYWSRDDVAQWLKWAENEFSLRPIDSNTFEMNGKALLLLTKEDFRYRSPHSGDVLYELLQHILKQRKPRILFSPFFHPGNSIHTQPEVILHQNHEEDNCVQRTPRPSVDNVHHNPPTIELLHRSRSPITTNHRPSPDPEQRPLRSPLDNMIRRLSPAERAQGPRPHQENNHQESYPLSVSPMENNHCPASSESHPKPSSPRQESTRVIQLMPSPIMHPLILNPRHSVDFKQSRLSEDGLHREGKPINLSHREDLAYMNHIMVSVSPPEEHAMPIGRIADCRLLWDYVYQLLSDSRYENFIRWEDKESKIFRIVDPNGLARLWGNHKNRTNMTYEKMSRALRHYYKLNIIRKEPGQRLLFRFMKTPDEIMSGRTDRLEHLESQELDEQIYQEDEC
Outline: as §1

Q: How did the binding signal [1] turn out when TTCGAA was run?
A: 1.13 fold enrichment (6-mer frequency, TF over GST control)

Q: What about the binding signal [2] of the same sequence?
A: 1.18 fold enrichment (6-mer frequency, TF over GST control)

Q: And the binding signal [3]?
A: 1.93 fold enrichment (6-mer frequency, TF over GST control)

Q: What about the binding signal [4] of the same sequence?
A: 1.18 fold enrichment (6-mer frequency, TF over GST control)

Q: What about the binding signal [5] of the same sequence?
A: 1.26 fold enrichment (6-mer frequency, TF over GST control)

Q: What about the binding signal [6] of the same sequence?
A: 1.2 fold enrichment (6-mer frequency, TF over GST control)

Q: And the binding signal [7]?
A: 1.16 fold enrichment (6-mer frequency, TF over GST control)

Q: What about the binding signal [8] of the same sequence?
A: 1.24 fold enrichment (6-mer frequency, TF over GST control)

Q: What about the binding signal [9] of the same sequence?
A: 1.3 fold enrichment (6-mer frequency, TF over GST control)

Q: And the binding signal [10]?
A: 1.1 fold enrichment (6-mer frequency, TF over GST control)

Q: What about the binding signal [11] of the same sequence?
A: 1.33 fold enrichment (6-mer frequency, TF over GST control)

Q: And the binding signal [12]?
A: 1.25 fold enrichment (6-mer frequency, TF over GST control)

Q: What about the binding signal [13] of the same sequence?
A: 1.24 fold enrichment (6-mer frequency, TF over GST control)

Q: And the binding signal [14]?
A: 1.17 fold enrichment (6-mer frequency, TF over GST control)

Q: And the binding signal [15]?
A: 1.26 fold enrichment (6-mer frequency, TF over GST control)

Q: What about the binding signal [16] of the same sequence?
A: 1.14 fold enrichment (6-mer frequency, TF over GST control)

Q: What about the binding signal [17] of the same sequence?
A: 1.03 fold enrichment (6-mer frequency, TF over GST control)

Q: What about the binding signal [18] of the same sequence?
A: 1.15 fold enrichment (6-mer frequency, TF over GST control)
